Experimental data reported in PubChem BioAssay (NCI).
About 79,000 compounds went through this panel and 15% of them were active in at least one assay; those are over-represented in the sample as a whole. The source made the active and inactive calls. No stated cut-off is given here; in the data, active means growth inhibition above about 70%; inactive means the rest.

Test: NCI Yeast Anticancer Drug Screen. Data for the mlh1 rad18 strain (AID 175)
Conditions: S. cerevisiae mlh1 rad18 strain growth inhibition; at 50.0 µM; hits give high values
Outline: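 Read-out is yeast growth inhibition, calculated against vehicle-only controls. The compound was applied to a strain engineered with DNA damage repair alterations.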

Compound	growth inhibition
O=C(Nc1ccccc1-c1nn(C(=S)Nc2ccccc2)c(=S)n(C(=S)Nc2ccccc2)c1=O)C(F)(F)F	81.5% (active)
Cc1ccc(N=C(N)NN=C(c2ccc(Cl)cc2)c2ccc(Cl)cc2)cc1	50.3% (inactive)
Cc1cccc(C)c1N1C(=O)C(=O)C(c2nc3ccccc3s2)/C(=N/NC(=O)c2ccccc2O)C1=O (stereo not drawn)	48.5% (inactive)
CN(C)CC1CC/C(=C\c2ccc(O)cc2)C1=O (stereo not drawn)	90.6% (active)
CCCCCC=C(c1cc(Br)cc(C(=O)O)c1O)c1cc(Br)cc(C(=O)O)c1O	88.9% (active)
CCS(CC)(CC)CC1CCCC2=CCC(P(=O)(c3ccccc3)c3ccccc3)CC21 (stereo not drawn)	71.7% (active)
Cc1c[n+](=O)c2ccccc2n1[O-]	-0.1% (inactive)
O=C1CC(=S)NC(=S)N1	40.2% (inactive)
CC1=NN(C(=O)c2ccc(Cl)cc2)C(=O)C1N=Nc1ccc(S(=O)(=O)Nc2ncccn2)cc1 (stereo not drawn)	17.4% (inactive)
COC(=O)c1cc(=O)n(-c2ccccc2OC)c(SC)n1	98.1% (active)
CCCCN(CCCC)Cc1ccc(NC(C(=O)c2ccccc2)c2ccccc2)cc1 (stereo not drawn)	98.7% (active)
Cn1cc(/C=C/[N+](=O)[O-])c2ccc(OCc3ccccc3)cc21	16.9% (inactive)
O=C(c1ccc([N+](=O)[O-])cc1)N1CCCSC1=S	60.5% (inactive)
CCCCCCCCC(=O)NCCN(CCN)C(=O)CCCCCCCC	90% (active)
Cc1nc2sc3c(c2c2nnnn12)CCCC3	9.45% (inactive)
CCC(CC)(C(=O)Nc1ccc2c(c1)c(=O)c1ccccc1n2C)C(=O)Nc1ccc2c(c1)c(=O)c1ccccc1n2C	95.7% (active)
Cc1ccccc1N1CCN(c2c3c(nc4ccccc24)CCCCC3)CC1	96.5% (active)
O=C(Nc1ccccc1)c1cc(Cl)ccc1O	84% (active)
CCCCCCCCCCCCCCCCCCOP(=O)([O-])OC1CC[N+](C)(C)CC1	92.5% (active)
CN(C)c1ccc(C(O)(Cc2cccc(C#N)c2)c2ccc(N(C)C)cc2)cc1	56.8% (inactive)
CC(=O)N1CCC(Cc2ccccc2)CC1	25% (inactive)
O=[N+]([O-])c1ccc(-n2ncc3cccnc32)c([N+](=O)[O-])c1	99.5% (active)
CC(C)OC(=O)c1ccc(NCC2=CC(=O)C=CC2=O)cc1Cl	91.7% (active)
